Assay results reported in PubChem BioAssay (EPA / NIEHS).
The source made the active and inactive calls. The calls were made as follows: active = hit-call score of the fitted dose curve at least 0.9, where 1 is the maximum; inactive = score below 0.9.

assay: APR_HepG2_MitoMembPot_24hr: Apredica 24-hour HepG2 Assay for Mitochondrial Membrane Potential (AID 2282911); details: imaging, actives raise or lower the signal
Protocol: APR_HepG2_24hr is a cell-based, multiplexed-readout assay that uses HepG2, a human liver cell line, with measurements taken at 24 hours after chemical dosing in a 384-well plate.APR_HepG2_MitoMembPot_24hr is one of 10 assay component(s) measured or calculated from the APR_HepG2_24hr assay. It is designed to make measurements of dye binding, a form of membrane potential reporter, as detected with fluorescence intensity signals by HCS Fluorescent Imaging technology.Data from the assay component APR_HepG2_MitoMembPot_24hr was analyzed into 1 assay endpoint. This assay endpoint, APR_HepG2_MitoMembPot_24hr, was analyzed with bidirectional fitting relative to DMSO as the negative control and baseline of activity. Using a type of membrane potential reporter, gain or loss-of-signal activity can be used to understand changes in the signaling. Furthermore, this assay endpoint can be referred to as a primary readout, because this assay has produced multiple assay endpoints where this one serves a signaling function. To generalize the intended target to other relatable targets, this assay endpoint is annotated to the cell morphology intended target family, where the subfamily is organelle conformation.
Cells were treated with dimethyl sulfoxide (DMSO) as a solvent control at a final concentration of 0.5% v/v or with compounds in DMSO with a resulting final DMSO concentration of 0.5% v/v. Compound treatment was done at concentrations of 0.39, 0.78, 1.56, 3.12, 6.24, 12.5, 25, 50, 100, and 200 uM in duplicate on each plate. Cells were treated with compounds for 1, 24, or 72 hr. Carbonyl […] m-chloro-phenylhydrazone (CCCP) and taxol were used as positive controls for mitochondrial function and cytoskeletal stability, respectively; DMSO served as the negative control for this experiment. Cells were fixed by the direct addition of 50 uL formaldehyde in Hank's Balanced Salt Solution (HBSS) to a final concentration of 3.7%. After incubation in the fixation medium for 30 min at room temperature (293-298 K), cells were rinsed twice with HBSS and treated with cell permeabilization buffer (16 uL of 0.5% Triton X-100) for 10 min at room temperature (293-298 K) before labeling. For mitochondrial membrane potential and mitochondrial measurements, pre-fixed cells were incubated with 50 uL of MitoTracker Red CMXRos (Invitrogen) at a concentration of 250 nM for 30 min before fixation. In the remaining cases, post-fixed cells were labeled by incubation with a multiplexed mixture of primary antibodies in HBSS for 60 min at room temperature (293-298 K) to detect immunoreactivity of c-Jun (1:500), phospho-histone H3 (1:100), phospho-histone H2A.x (1:200), p53 (1:400), alpha-tubulin (1:200) and Hoechst 33342 (2 ug/mL). Cells were labeled for multiplexed imaging on two separate plates: a) Hoechst 33342, MitoTracker Red, phospho-histone H3, and alpha-tubulin, and b) Hoechst 33342, phospho-histone H2A.x, and c-Jun. A final rinse with HBSS (50 uL) was performed before analysis. The primary and secondary antibodies for the proteins were phospho-histone H3 (rabbit anti-phospho-histone H3 and FITC-donkey anti-rabbit IgG), phospho-histone H2A.x (mouse anti-phospho-histone H2A.x and FITC-donkey anti-mouse IgG), c-Jun (rabbit anti-phospho-c-Jun and Cy3-donkey anti-rabbit IgG), p53 (sheep anti-p53 and Cy5-donkey anti-sheep IgG), alpha-tubulin (mouse anti-alpha-tubulin and Cy5-donkey anti-mouse IgG). These antibodies are available as the CellCiphr HepG2 assay kit (Millipore).Digital images of each well were captured using a Cellomics ArrayScan VTI (Thermo Scientific Cellomics) (0.8 NA objective, 0.63x optical coupler, and XF-93 filter set) at 20x magnification. The images were acquired using the autofocus feature of the ArrayScan instrument, which entails the following steps. First, the camera focuses on channel 1 (Hoechst 33342), where nuclei are identified. Second, a Z offset of 1 um is used for capturing mitochondria (MitoTracker Red). […]

Row | Structure (SMILES) | outcome | AC50
1 | CC(C)CC(C)O (stereo not given) | inactive | 
2 | COc1cc2c(c(OC)c1OC)-c1ccc(OC)c(=O)cc1[C@@H](NC(C)=O)CC2 | inactive | 
3 | NC(=O)N1c2ccccc2C=Cc2ccccc21 | inactive | 
4 | CCCOc1ccc(S(=O)(=O)N2CCN(CC)CC2)cc1-c1nc2c(CC)n(Cc3ccccn3)nc2c(=O)[nH]1 | inactive | 
5 | CCCCCCCC/C=C\CCCCCCCC(=O)OC[C@@H](O)[C@H]1OC[C@H](O)[C@H]1O | inactive | 
6 | COS(C)(=O)=O | inactive | 
7 | COCc1nnc(-c2ccc[n+]([O-])c2)n1-c1c(Cl)c(Cl)cc2[nH]c(=O)c(=O)[nH]c12 | inactive | 
8 | CNC(C)=O | inactive | 
9 | NC(N)=O | inactive | 
10 | OC[C@H]1O[C@@H]2O[C@H]3[C@H](O)[C@@H](O)[C@@H](O[C@H]4[C@H](O)[C@@H](O)[C@@H](O[C@H]5[C@H](O)[C@@H](O)[C@@H](O[C@H]6[C@H](O)[C@@H](O)[C@@H](O[C@H]7[C@H](O)[C@@H](O)[C@@H](O[C@H]1[C@H](O)[C@H]2O)O[C@@H]7CO)O[C@@H]6CO)O[C@@H]5CO)O[C@@H]4CO)O[C@@H]3CO | inactive | 
11 | C[C@@H](Oc1ccc(CNC(=O)c2cccnc2Oc2ccc3c(c2)OCO3)c(F)c1)C(=O)O |  | 0.0391 µM (active)
12 | CCCCC(CC)C(=O)OCCOCCOCCOC(=O)C(CC)CCCC (stereo not given) | inactive | 
13 | CC(C)CCCCCCOC(=O)C1CCCCC1C(=O)OCCCCCCC(C)C (stereo not given) | inactive | 
14 | CC1(C)C(=O)N(Cl)C(=O)N1Cl | inactive | 
15 | CCCc1ccccc1 |  | 61.3 µM (active)
16 | Nc1ccn([C@@H]2O[C@H](CO)[C@@H](O)[C@@H]2O)c(=O)n1 | inactive | 
17 | Cn1c(=O)c2[nH]cnc2n(C)c1=O | inactive | 
18 | O=C(O)c1ccc2c(c1)nc(C(=O)NC1CCN(C3CC3)CC1)n2Cc1cc(-c2ccc(Cl)s2)on1 | inactive | 
19 | CC(C)C(=O)Nc1ccc([N+](=O)[O-])c(C(F)(F)F)c1 | inactive | 
20 | CC(=O)c1ccccc1 | inactive | 

Row | Structure (SMILES) | outcome | AC50
21 | CCCCOC(=O)c1ccccc1 | inactive | 
22 | CC[C@H](C)C(=O)O[C@H]1C[C@H](O)C=C2C=C[C@H](C)[C@H](CC[C@@H](O)C[C@@H](O)CC(=O)O)[C@H]21 | inactive | 
23 | O=C1CN(N=Cc2ccc([N+](=O)[O-])o2)C(=O)N1 | inactive | 
24 | Cc1ccc(S(=O)(=O)NC(=O)NN2CCCCCC2)cc1 | inactive | 
25 | Cc1ncc([C@@H](CCCCCCc2ccc3c(n2)NCCC3)CC(=O)O)cn1 | inactive | 
26 | CCc1cccc(CC)c1N | inactive | 
27 | CCCCCCCCCCCCCCO | inactive | 
28 | NC(=O)NN=Cc1ccc([N+](=O)[O-])o1 | inactive | 
29 | O=S1(=O)CCCO1 | inactive | 
30 | CCCCCCOC(=O)CC(CC(=O)OCCCCCC)(OC(=O)CCC)C(=O)OCCCCCC | inactive | 
31 | CCCCCCCCCC | inactive | 
32 | CCc1ccc(O)c(C(C)(C)C)c1 |  | 86.2 µM (active)
33 | c1ccc2c(c1)-c1cccc3c1c-2cc1ccccc13 |  | 70.4 µM (active)
34 | OCCOCCOCCO | inactive | 
35 | O=c1[nH]cnc2c1ncn2[C@H]1CC[C@@H](CO)O1 |  | 0.039 µM (active)
36 | OC(CCl)CCl | inactive | 
37 | OC[C@H]1O[C@@](CO)(O[C@H]2O[C@H](CO)[C@@H](O)[C@H](O)[C@H]2O)[C@@H](O)[C@@H]1O | inactive | 
38 | Cc1nccn1-c1ccc(Sc2cccc(C3(C(N)=O)CCOCC3)c2)cc1 | inactive | 
39 | CCCC(CCC)C(=O)O | inactive | 
40 | c1ccc2ncccc2c1 | inactive | 
